Assay results from the supplement of paper PMC12532568.
Structures can show the parent of a compound that is named as a salt.

What follows are compounds tested on Danio rerio larvae Tg(actc1b:ZsGreen-LC3), 3 dpf (assay: LC3 puncta relative area vs vehicle, without NH4Cl (log2 fold change); higher = more autophagosomes). Conditions: 10 µM; treatment time 16 h; NH4Cl: none.
Procedure: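 Transgenic Tg(actc1b:ZsGreen-map1lc3) zebrafish larvae (2 dpf) were treated for 16 h with Tocris library compounds at 10 µM (n = 12 larvae per compound). Skeletal-muscle LC3 puncta area relative to body area was measured by high-content confocal imaging before and after 4 h of 100 mM NH4Cl (autophagic flux), normalised to vehicle (DMSO), and reported as log2 fold change.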

| SMILES | LC3 puncta (log2) |
| --- | --- |
| NCCc1c[nH]c2ccc(C(N)=O)cc12 [5-Carboxamidotryptamine maleate] | 0.0843 |
| N=C(NCc1ccc(Cl)cc1)SCCCc1c[nH]cn1 [Clobenpropit dihydrobromide] | 0.454 |
| NCC(CS(=O)(=O)O)c1ccc(Cl)cc1 (stereo not given) [Saclofen] | -0.022 |
| N[C@@H](Cn1oc(=O)[nH]c1=O)C(=O)O [L-Quisqualic acid] | 0.387 |
| N[C@@]1(C(=O)O)CC[C@@H](C(=O)O)C1 | 0.259 |
| C=CCN1CC[C@]23c4c5ccc(O)c4O[C@H]2C(=O)CC[C@@]3(O)[C@H]1C5 [Naloxone hydrochloride] | 0.085 |
| CCCN(CCC)C1CCc2cccc(O)c2C1 (stereo not given) [8-Hydroxy-DPAT hydrobromide] | 0.14 |
| CCC(Oc1ccc(Cl)cc1)C(=O)OC1C[C@H]2CC[C@@H](C1)N2C (stereo not given in full) [SM-21 maleate] | 0.226 |
| CC(CN)CC(=O)O (stereo not given) [3-Methyl-GABA] | 0.26 |
| Cc1[nH]c2ccc(O)cc2c1CCN [2-Methyl-5-hydroxytryptamine hydrochloride] | -0.132 |
| c1ccc2c(c1)[I+]c1ccccc1-2 [Diphenyleneiodonium chloride] | 0.217 |
| O=C(O)Cc1cccnc1C(=O)O [Homoquinolinic acid] | -0.131 |
| CN(C(=O)Cc1ccc(Cl)c(Cl)c1)[C@H](CN1CCCC1)c1ccccc1 [ICI 199,441 hydrochloride] | 0.0954 |
| CS(=O)(=O)Nc1ccc(Cc2noc(-c3ccc4[nH]cc(CCN)c4c3)n2)cc1 | 0.431 |
| Cn1cnc(CCN)c1 [N?-Methylhistamine dihydrochloride] | 0.287 |
| COc1ccc(CNC(=O)/C=C/c2ccc3[nH]cc(CCN(C)C)c3c2)cc1 | -0.124 |
| CC(C)[C@@]1(NC(=O)[C@@H]2C[C@@H]3c4cccc5[nH]cc(c45)C[C@H]3N(C)C2)O[C@@]2(O)[C@@H]3CCCN3C(=O)[C@H](Cc3ccccc3)N2C1=O [Dihydroergocristine mesylate] | -0.412 |
| Oc1ccc2c3c1O[C@H]1c4[nH]c5ccccc5c4C[C@@]4(O)[C@@H](C2)N(CC2CC2)CC[C@]314 [Naltrindole hydrochloride] | 0.245 |
| O=C(Cc1ccc(Cl)c(Cl)c1)N1CCCCC1CN1CCCC1 (stereo not given) | 0.372 |
| CN1C[C@H](CNC(=O)OCc2ccccc2)C[C@@H]2c3cccc4c3c(cn4C)C[C@H]21 [Metergoline] | 0.0502 |

| SMILES | LC3 puncta (log2) |
| --- | --- |
| CC(=O)NCCc1c[nH]c2ccccc12 [N-Acetyltryptamine] | -0.161 |
| CC(=O)N1CC[N+](C)(C)CC1 [4-Acetyl-1,1-dimethylpiperazinium iodide] | -0.21 |
| Clc1cccc(SC2CCNCC2)n1 [Anpirtoline hydrochloride] | 0.143 |
| C=CCN1C[C@H](C)N([C@H](c2ccc(C(=O)N(CC)CC)cc2)c2cccc(OC)c2)C[C@H]1C | 0.784 |
| CC(N)Cc1cnc[nH]1 (stereo not given) | 0.372 |
| O=C(O)/C=C/CO [trans-4-Hydroxycrotonic acid] | -0.0373 |
| CN1C(=O)CCS(=O)(=O)C1c1ccc(Cl)cc1 (stereo not given) [Chlormezanone] | -0.0101 |
| c1ccc(CCCN2CCN(CCOC(c3ccccc3)c3ccccc3)CC2)cc1 | 0.0674 |
| c1ccc2sc(C3(N4CCCCC4)CCCCC3)cc2c1 [BTCP maleate] | 0.288 |
| CC[N+](CC)(CCCNC1=CC(=O)C(NCCC[N+](CC)(CC)Cc2ccccc2)=CC1=O)Cc1ccccc1 [Benzoquinonium dibromide] | -0.144 |
| O=C1CCCN1CC#CCN1CCCC1 [Oxotremorine sesquifumarate] | -0.285 |
| Cc1ccc(C[N+](C)(C)C)o1 [5-Methylfurmethiodide] | -0.0134 |
| CO[C@]12C[C@@H](COC(=O)c3cncc(Br)c3)CN(C)[C@@H]1Cc1cn(C)c3cccc2c13 [Nicergoline] | 0.51 |
| COC(=O)[C@@H](N)CCCNC(=N)N[N+](=O)[O-] [L-NAME hydrochloride] | -0.0167 |
| c1ccc2c(c1)OCC(C1=NCCN1)O2 (stereo not given) [Idazoxan hydrochloride] | 0.411 |
| Oc1ccc2c3c1O[C@H]1c4c(c5ccccc5n4Cc4ccccc4)C[C@@]4(O)C(C2)N(CC2CC2)CC[C@]314 [N-Benzylnaltrindole hydrochloride] | 0.458 |
| Cc1nc(N)sc1CCN [Amthamine dihydrobromide] | 0.0368 |
| CCCN(CCC)[C@@H]1CCc2c(OC)cccc2[C@@H]1C [(+)-UH 232 maleate] | 0.36 |
| CN(C(=O)Cc1ccccc1)C(CN1CCCC1)c1ccccc1 (stereo not given) [N-MPPP Hydrochloride] | 0.385 |
| O=c1[nH]oc2c1CCNC2 [THIP hydrochloride] | 0.233 |
